Test results published in PubChem BioAssay (EPA / NIEHS).
Activity calls are given as the source filed them. Rule for the calls: active = hit-call score of the fitted dose curve at least 0.9, where 1 is the maximum; inactive = score below 0.9.

Tests used:
Conditions in all cases: mRNA level, 48 h; actives raise or lower the signal
[1] = read-out: ABC Transporter (ABCC3), ABCC3 (gene 8714); experiment: LTEA_HepaRG_ABCC3: Life Technologies and Expression Analysis (LTEA) Assay for ABC Transporter (ABCC3) using HepaRG (AID 2283462)
How it was run: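 Transcript level by TaqMan qRT-PCR, normalised to three housekeeping genes, fitted in both directions relative to vehicle. Chemicals tested in duplicate at eight half-log concentrations up to 100 uM for 48 h on HepaRG cells (0.5% DMSO).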

[2] = read-out: ABC Transporter (ABCC2), ABCC2 (gene 1244); experiment: LTEA_HepaRG_ABCC2: Life Technologies and Expression Analysis (LTEA) Assay for ABC Transporter (ABCC2) using HepaRG (AID 2283464)
How it was run: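 Endpoint is ABCC2 transcript level from qRT-PCR, normalized to three housekeeping genes and fitted bidirectionally relative to DMSO. Human HepaRG cells received test chemical for 48 h at up to 100 uM (8 points, half-log steps, 0.5% DMSO), duplicate wells.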

[3] = read-out: Broad substrate specificity ATP-binding cassette transporter ABCG2 (Homo sapiens) (UniProt Q9UNQ0); experiment: LTEA_HepaRG_ABCG2: Life Technologies and Expression Analysis (LTEA) Assay for ABC Transporter (ABCG2) using HepaRG (AID 2283465)
How it was run: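 Read-out is ABCG2 mRNA induction or loss quantified by qRT-PCR after 48 h chemical treatment of human HepaRG cells, normalized to three housekeeping genes. Concentrations reached 100 uM top in half-log steps; fitting was bidirectional against 0.5% DMSO.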

[4] = read-out: Peroxisomal acyl-coenzyme A oxidase 1 (ACOX1) gene, ACOX1 (gene 51); experiment: LTEA_HepaRG_ACOX1: Life Technologies and Expression Analysis (LTEA) Assay for Peroxisomal acyl-coenzyme A oxidase 1 (ACOX1) gene using HepaRG (AID 2283467)
How it was run: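 Measured by qRT-PCR against three housekeeping genes: ACOX1 transcript change in human HepaRG cells after 48 h dosing. Concentrations ran up to 100 uM in half-log steps. Curves were fitted bidirectionally relative to 0.5% DMSO.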

[5] = read-out: Alkaline Phosphatase, Placental (ALPP) gene, ALPP (gene 250); experiment: LTEA_HepaRG_ALPP: Life Technologies and Expression Analysis (LTEA) Assay for Alkaline Phosphatase, Placental (ALPP) gene using HepaRG (AID 2283468)
How it was run: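 ALPP transcript level, measured by qRT-PCR and normalized to three housekeeping genes (ACTB, GAPDH, POLR2A), after 48 h dosing of differentiated HepaRG in serum-free induction medium. Top concentration 100 uM with half-log dilutions (8 points, 0.5% DMSO, duplicates); bidirectional fitting relative to DMSO.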

[6] = read-out: Bcl-2 (BAD) gene, BAD (gene 572); experiment: LTEA_HepaRG_BAD: Life Technologies and Expression Analysis (LTEA) Assay for Bcl-2 (BAD) gene using HepaRG (AID 2283469)
How it was run: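 BAD transcript change, measured by qRT-PCR against three housekeeping genes and fitted in both directions relative to 0.5% DMSO, after 48 h chemical treatment of human HepaRG liver cells at concentrations up to 100 uM.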

[7] = read-out: Bcl-2 (BAX) gene, BAX (gene 581); experiment: LTEA_HepaRG_BAX: Life Technologies and Expression Analysis (LTEA) Assay for Bcl-2 (BAX) gene using HepaRG (AID 2283470)
How it was run: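 Differentiated human HepaRG cells, plated 48 h then switched to serum-free induction medium, were exposed 48 h to 8 half-log concentrations up to 100 uM in 0.5% DMSO; BAX mRNA measured by qRT-PCR, normalized to ACTB, GAPDH, POLR2A.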

[8] = read-out: adenosine kinase (ADK) gene, ADK (gene 132); experiment: LTEA_HepaRG_ADK: Life Technologies and Expression Analysis (LTEA) Assay for adenosine kinase (ADK) gene using HepaRG (AID 2283471)
How it was run: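 HepaRG (human liver), 48 h chemical exposure, 8-pt half-log series, top 100 uM, 0.5% DMSO vehicle. Readout: ADK mRNA by qRT-PCR vs housekeeping genes; bidirectional curve fit relative to DMSO baseline.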

[9] = read-out: Alpha-fetoprotein (AFP) gene, AFP (gene 174); experiment: LTEA_HepaRG_AFP: Life Technologies and Expression Analysis (LTEA) Assay for Alpha-fetoprotein (AFP) gene using HepaRG (AID 2283472)
How it was run: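 Human HepaRG cells plated 48 h, then switched to serum-free induction medium and exposed in duplicate for 48 h to 8-point half-log series from 100 uM in 0.5% DMSO. AFP mRNA by qRT-PCR, normalized to ACTB, GAPDH, POLR2A; bidirectional fit versus DMSO.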

BCL2L11 (gene 10018) = experiment: LTEA_HepaRG_BCL2L11: Life Technologies and Expression Analysis (LTEA) Assay for Bcl-2 (BCL2L11) gene using HepaRG (AID 2283473)
How it was run: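 BCL2L11 transcript levels are measured by Fluidigm qRT-PCR, normalized to three housekeeping genes. HepaRG cultures were plated 48 h, then treated 48 h with test chemical (top 100 uM, half-log, 0.5% DMSO vehicle); curves were fitted bidirectionally against DMSO.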

[10] = read-out: Apolipoprotein A-V (APOA5) gene, APOA5 (gene 116519); experiment: LTEA_HepaRG_APOA5: Life Technologies and Expression Analysis (LTEA) Assay for Apolipoprotein A-V (APOA5) gene using HepaRG (AID 2283474)
How it was run: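 APOA5 transcript levels were quantified by qRT-PCR, normalized to three housekeeping genes, after 48 h chemical treatment of HepaRG cells (8 points, 100 uM maximum, half-log steps, 0.5% DMSO). Curves fitted in both directions against vehicle.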

[11] = read-out: Apoptosis regulator Bcl-2 (Homo sapiens) (UniProt P10415); experiment: LTEA_HepaRG_BCL2: Life Technologies and Expression Analysis (LTEA) Assay for Bcl-2 gene using HepaRG (AID 2283475)
How it was run: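 Differentiated HepaRG cells in serum-free induction medium were exposed for 48 h to eight half-log concentrations up to 100 uM in 0.5% DMSO, in duplicate. BCL2 mRNA was quantified by TaqMan qRT-PCR normalised to ACTB, GAPDH and POLR2A, with bidirectional fitting versus DMSO.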

[12] = read-out: Bcl-2 (BID) gene, BID (gene 637); experiment: LTEA_HepaRG_BID: Life Technologies and Expression Analysis (LTEA) Assay for Bcl-2 (BID) gene using HepaRG (AID 2283476)
How it was run: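 Differentiated HepaRG cells in serum-free induction medium were exposed in duplicate for 48 h to eight half-log concentrations up to 100 uM in 0.5% DMSO. BID mRNA was quantified by qRT-PCR, normalized to ACTB, GAPDH and POLR2A.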

[13] = read-out: cysteine-aspartic acid protease (CASP8), CASP8 (gene 841); experiment: LTEA_HepaRG_CASP8: Life Technologies and Expression Analysis (LTEA) Assay for cysteine-aspartic acid protease (CASP8) using HepaRG (AID 2283480)
How it was run: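 HepaRG, 48 h exposure, duplicate wells; 8 conc, half-log from 100 uM, 0.5% DMSO. Serum-free induction medium. CASP8 mRNA by TaqMan qRT-PCR, norm. ACTB/GAPDH/POLR2A; gain/loss fitted vs DMSO.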

[14] = read-out: ABC Transporter (ABCB11), ABCB11 (gene 8647); experiment: LTEA_HepaRG_ABCB11: Life Technologies and Expression Analysis (LTEA) Assay for ABC Transporter (ABCB11) using HepaRG (AID 2283463)
How it was run: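 ABCB11 transcript levels are read by Fluidigm TaqMan qRT-PCR after 48 h chemical treatment of human HepaRG cells. Concentrations span 100 uM downward in half-log steps with 0.5% DMSO; gain or loss is fitted against DMSO controls.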

[15] = read-out: Cytochrome P450 (CYP24A1), CYP24A1 (gene 1591); experiment: LTEA_HepaRG_CYP24A1: Life Technologies and Expression Analysis (LTEA) Assay for Cytochrome P450 (CYP24A1) using HepaRG (AID 2283478)
How it was run: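 mRNA of CYP24A1 quantified by TaqMan qRT-PCR (ACTB/GAPDH/POLR2A normalization) after 48 h chemical exposure of HepaRG cells, top concentration 100 uM, half-log steps, 0.5% DMSO vehicle, duplicates. Curves fitted bidirectionally against DMSO baseline.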

[16] = read-out: Cytochrome P450 (CYP1A2), CYP1A2 (gene 1544); experiment: LTEA_HepaRG_CYP1A2: Life Technologies and Expression Analysis (LTEA) Assay for Cytochrome P450 (CYP1A2) using HepaRG (AID 2283479)
How it was run: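 CYP1A2 transcript measured by TaqMan qRT-PCR against three housekeeping genes after 48-hour chemical exposure of HepaRG cells. Eight-point half-log series topping at 100 uM in 0.5% DMSO, duplicates; gain or loss fitted relative to vehicle.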

[17] = read-out: Cytochrome P450 (CYP2B6), CYP2B6 (gene 1555); experiment: LTEA_HepaRG_CYP2B6: Life Technologies and Expression Analysis (LTEA) Assay for Cytochrome P450 (CYP2B6) using HepaRG (AID 2283481)
How it was run: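 CYP2B6 transcript level quantified by qRT-PCR against three housekeeping genes, fitted bidirectionally relative to DMSO. HepaRG cultures received chemicals for 48 h, 8-point half-log series from 100 uM in 0.5% DMSO, duplicate wells, serum-free induction medium.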

[18] = read-out: Cytochrome P450 2C19 (Homo sapiens) (UniProt P33261); experiment: LTEA_HepaRG_CYP2C19: Life Technologies and Expression Analysis (LTEA) Assay for CYP2C19 using HepaRG (AID 2283482)
How it was run: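 CYP2C19 transcript levels by qRT-PCR, normalized to three housekeeping genes, in HepaRG cells after 48 h chemical exposure. Eight-point half-log series topping at 100 uM, 0.5% DMSO vehicle. Increases and decreases both fitted against DMSO.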

CYP2C8 (gene 1558) = experiment: LTEA_HepaRG_CYP2C8: Life Technologies and Expression Analysis (LTEA) Assay for CYP2C8 using HepaRG (AID 2283483)
How it was run: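 CYP2C8 mRNA induction or loss, by qRT-PCR normalized to ACTB/GAPDH/POLR2A, is read in HepaRG cells after 48 h treatment. Concentrations run from 100 uM down in half-log dilutions, with 0.5% DMSO as vehicle and baseline.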

Measured: AC50

Broad substrate specificity ATP-binding cassette transporter ABCG2 (Homo sapiens), sequence (Q9UNQ0 whole entry, looked up): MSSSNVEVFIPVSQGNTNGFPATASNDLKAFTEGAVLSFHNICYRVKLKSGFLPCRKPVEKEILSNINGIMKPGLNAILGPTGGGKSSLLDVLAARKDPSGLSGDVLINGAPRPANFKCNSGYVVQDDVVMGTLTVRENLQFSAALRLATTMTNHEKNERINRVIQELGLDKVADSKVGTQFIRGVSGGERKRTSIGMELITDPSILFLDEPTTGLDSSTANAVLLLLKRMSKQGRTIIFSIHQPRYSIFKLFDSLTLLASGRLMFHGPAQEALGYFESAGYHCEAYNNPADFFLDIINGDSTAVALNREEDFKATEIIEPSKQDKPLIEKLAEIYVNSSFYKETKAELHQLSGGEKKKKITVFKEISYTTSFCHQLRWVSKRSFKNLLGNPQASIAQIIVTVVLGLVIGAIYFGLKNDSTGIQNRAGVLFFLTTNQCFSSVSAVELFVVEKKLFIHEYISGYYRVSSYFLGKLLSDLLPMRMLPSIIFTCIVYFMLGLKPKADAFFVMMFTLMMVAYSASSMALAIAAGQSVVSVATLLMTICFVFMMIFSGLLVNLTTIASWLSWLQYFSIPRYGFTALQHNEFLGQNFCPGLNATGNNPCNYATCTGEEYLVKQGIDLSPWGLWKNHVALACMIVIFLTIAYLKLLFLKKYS
Apoptosis regulator Bcl-2 (Homo sapiens), sequence (P10415 whole entry, looked up): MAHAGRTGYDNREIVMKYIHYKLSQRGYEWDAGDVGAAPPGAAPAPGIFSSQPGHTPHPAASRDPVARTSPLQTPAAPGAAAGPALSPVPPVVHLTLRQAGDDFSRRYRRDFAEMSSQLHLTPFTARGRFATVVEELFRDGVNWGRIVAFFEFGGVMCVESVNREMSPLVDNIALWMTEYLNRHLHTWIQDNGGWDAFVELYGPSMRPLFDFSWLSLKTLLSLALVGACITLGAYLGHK
Cytochrome P450 2C19 (Homo sapiens), sequence (P33261 whole entry, looked up): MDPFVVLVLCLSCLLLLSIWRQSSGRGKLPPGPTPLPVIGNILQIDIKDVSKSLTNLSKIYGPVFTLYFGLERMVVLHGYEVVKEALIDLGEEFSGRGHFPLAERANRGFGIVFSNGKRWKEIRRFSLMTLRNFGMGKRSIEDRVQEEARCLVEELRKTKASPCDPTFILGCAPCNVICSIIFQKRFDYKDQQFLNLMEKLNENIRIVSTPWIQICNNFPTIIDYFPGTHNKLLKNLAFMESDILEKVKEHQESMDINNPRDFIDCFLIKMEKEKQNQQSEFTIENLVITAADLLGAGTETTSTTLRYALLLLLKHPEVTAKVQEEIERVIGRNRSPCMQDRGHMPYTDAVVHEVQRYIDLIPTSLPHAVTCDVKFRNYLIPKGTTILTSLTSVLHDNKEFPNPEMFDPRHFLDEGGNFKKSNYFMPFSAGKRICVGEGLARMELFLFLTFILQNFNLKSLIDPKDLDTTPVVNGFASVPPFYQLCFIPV

CS(=O)(=O)c1ccc([C@@H](CC2CCCC2)C(=O)Nc2cnccn2)cc1Cl
inactive: [1] | [2] | [4] | [6] | [8] | BCL2L11 (gene 10018) | [12] | [13]
active: [3] 12.8 µM | [5] 81.2 µM | [7] 41.3 µM | [9] 69.8 µM | [10] 71.2 µM | [11] 61.8 µM

O=C(c1ccccc1)c1ccccc1
not listed: [15] | [16] | [17] | [18] | CYP2C8 (gene 1558)
inactive: all other assays above

Cc1[nH]nc2c1N=C(c1ccccc1Cl)c1cc([N+](=O)[O-])ccc1N2
inactive: [3] | [6] | [8] | [13]
active: [1] 3.26 µM | [14] 8.72 µM | [2] 31.9 µM | [4] 20.1 µM | [5] 1.59 µM | [7] 3.85 µM | [9] 4.36 µM | BCL2L11 (gene 10018) 2.82 µM | [10] 9.84 µM | [11] 8.98 µM | [15] 4.02 µM | [16] 11.5 µM | [17] 8.93 µM | [18] 4.24 µM | CYP2C8 (gene 1558) 7.45 µM

CCCCCCCCCCCCCCC
active: [17] 5.89 µM | [18] 17.3 µM
inactive: all other assays above
